The values below come from PubChem BioAssay AID651871 (Sanford-Burnham Center for Chemical Genomics, 2012).

SMILES strings stand for the structures. Several values for one entry are separate records, joined by “and”; a condition that tells them apart may be missing. Equal entries are not always repeated.

The test system of this assay is HL-1. Put plainly: protection of cardiomyocytes from stress damage, SAR follow-up, cell-based, panel, H9c2 and HL-1, ATP luminescence, set 2 (AID 651871).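 Further: cells exposed to stressor for 2 h before ATP readout; reference of the scale not given here.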 The settings on record: H9c2/HL-1 cardiomyocytes, 2-deoxyglucose stress, with 2-deoxyglucose.
Where [1] appears, read: run 10, at 79 µM (top of the series).

Consider `COc1ccc2c(c1OC)C(=O)N1c3ccccc3C(=O)N(Cc3cccc(Cl)c3Cl)C21` (centres undefined), for which the activity (protection/inhibition) (run 10, at 19.8 µM (top of the series)) was found to be 33.5%; the activity (protection/inhibition) under setting [1] is 36.7% and -11.3%. Turning to `CCOC(=O)c1cccc(NC(=O)CNC(=O)c2cc(-c3cc(OC)c(OC)c(OC)c3)nc3ccccc23)c1`, the activity (protection/inhibition) under setting [1] amounted to 98.6%. With `COc1ccc2nc(-c3cc(OC)c(OC)c(OC)c3)cc(C(=O)NCC(=O)Nc3ccc(C(C)=O)cc3)c2c1`, under setting [1], the activity (protection/inhibition) was determined as 56%.
